Experimental data published in PubChem BioAssay (Tox21).
Inconclusive results are not listed. A structure can be active in one record and inactive in another. Active and inactive are the calls of the source. Unless noted, calls follow the shape of the dose curve; as a rule, active = well fitted curve in the direction sought with a large enough effect in the repeat runs; inconclusive = weak or mixed curves; inactive = no such curve, though single readings can be large; an effect the other way counts as inactive or inconclusive.

Legend:
[1] = Human pregnane X receptor (PXR) small molecule agonists, qHTS cell viability counter screen (AID 1346977); also: nearly all actives have a fitted effect of over 50% in size
In short: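 Viability counter screen: CellTiter-Fluor signal in PXR-Luc HepG2 cells, 24hr compound exposure, 37C, 5% CO2.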

[2] = Caspase-3/7 induction in CHO-K1 cells by small molecules, qHTS cell viability counter screen (AID 1346979); also: nearly all actives have a fitted effect of over 35% in size
In short: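 Viability readout by fluorescence (CellTiter-Fluor) on wild-type CHO-K1 cells exposed for 16hr at 37C and 5% CO2 to compounds delivered in DMSO; reagent incubated 1hr before reading.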

[3] = Caspase-3/7 induction in CHO-K1 cells by small molecules, qHTS assay (AID 1346980); also: nearly all actives have a fitted effect of over 15% in size
In short: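 Wild-type cells were seeded at 1,500 per well and settled 5 hr at 37 C, 5% CO2, then exposed to DMSO-dissolved compounds for 17 hr. Caspase-Glo 3/7 reagent was added, and luminescence was read after 30min at room temperature.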

[4] = Caspase-3/7 induction in HepG2 cells by small molecules, qHTS cell viability counter screen (AID 1346981); also: series mostly up to about 92 µM; nearly all actives have a fitted effect of over 30% in size
In short: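 Wild-type HepG2 cells, 2,000/well, settled 5 hr at 37 C, 5% CO2 before compound addition. Viability read by CellTiter-Fluor fluorescence, reagent added after 16 hr compound exposure, then 1 hr at 37C, in the same wells as the caspase read.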

[5] = molecular target: Acetylcholinesterase (Homo sapiens) (UniProt P22303); experiment: Acetylcholinesterase (AChE) small molecule antagonists: colormetric cell-based qHTS assay (AID 1347395; calls by dose curve; also: nearly all actives have a fitted effect of over 30% in size)
In short: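 Homogeneous whole-cell format. SH-SY5Y cells seeded overnight, dosed with compound (30 min, 37 C, 5% CO2), then given DTNB/acetylthiocholine cocktail for 90 min at 37 C; colorimetric signal.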

[6] = molecular target: Acetylcholinesterase (Homo sapiens) (UniProt P22303); experiment: Acetylcholinesterase (AChE) small molecule antagonists: enzyme-based qHTS assay (AID 1347397; calls by dose curve; also: nearly all actives have a fitted effect of over 55% in size); details: Potency: AChE enzyme activity inhibition; outcome: AChE enzyme activity inhibition
In short: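 Recombinant human AChE, dispensed at 50 mU/mL, was preincubated with Tox21 10K compounds or DMSO vehicle for 30 min at room temperature. DTNB plus acetylthiocholine was then added, and thiocholine was measured colorimetrically after a further 10 min.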

[7] = molecular target: Acetylcholinesterase (Homo sapiens) (UniProt P22303); experiment: Acetylcholinesterase (AChE) small molecule antagonists: fluorescence cell-based qHTS assay (AID 1347398; calls by dose curve; also: nearly all actives have a fitted effect of over 50% in size); details: Potency: AChE activity; outcome: AChE activity
In short: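 Human SH-SY5Y cells were plated overnight at 37 C, exposed to compound for 30 min at 37 C, 5% CO2, then given acetylthiocholine plus Thiolite Green for 40 min at room temperature; thiocholine fluorescence (Ex/Em 490/520 nm) reports endogenous AChE activity.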

[8] = molecular target: Acetylcholinesterase (Homo sapiens) (UniProt P22303); experiment: Acetylcholinesterase (AChE) small molecule antagonists: enzyme-based qHTS assay with human liver microsomes (AID 1347399; calls by dose curve; also: nearly all actives have a fitted effect of over 60% in size); details: Potency: qHTS inhibition; outcome: qHTS inhibition
In short: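 Recombinant human AChE (50 mU/mL in the enzyme mix) and human liver microsomes (0.25 mg/mL final) were preincubated with compound and NADPH (0.25 mg/mL final) for 30 min at 37 C. Acetylthiocholine/DTNB was then added; thiocholine was read colorimetrically after 10 min at room temperature.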

[9] = molecular target: Cytochrome P450 2C19 (Homo sapiens) (UniProt P33261); experiment: Cytochrome P450 Family 2 Subfamily C Member 19 (CYP2C19) small molecule antagonists: luciferase reporter qHTS assay (AID 1671197); also: nearly all actives have a fitted effect of over 65% in size; also: potency is read from the fitted curve at half-maximal effect
In short: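 Luminescent readout of CYP2C19 activity: luciferin product detected 20 min after adding detection reagent. Before that, compound and enzyme-substrate mix preincubated 10 min at room temperature; NADPH-regenerating system started a 1 h, 37C reaction. Ketoconazole as positive control.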

[10] = molecular target: Cytochrome P450 2C9 (Homo sapiens) (UniProt P11712); experiment: Cytochrome P450 Family 2 Subfamily C Member 9 (CYP2C9) small molecule antagonists: luciferase reporter qHTS assay (AID 1671198); also: nearly all actives have a fitted effect of over 50% in size; also: potency is read from the fitted curve at half-maximal effect
In short: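 CYP2C9 activity was measured with a P450-Glo proluciferin substrate. Enzyme–substrate mix was held with compound for 10 min at room temperature, then NADPH regeneration solution was added for 1 h at 37C. Luciferin product was read as luminescence.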

[11] = molecular target: Cytochrome P450 1A2 (Homo sapiens) (UniProt P05177); experiment: Cytochrome P450 Family 1 Subfamily A Member 2 (CYP1A2) small molecule antagonists: luciferase reporter qHTS assay (AID 1671199); also: nearly all actives have a fitted effect of over 50% in size; also: potency is read from the fitted curve at half-maximal effect
In short: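 P450-Glo CYP1A2 enzyme–proluciferin substrate mix with compound 10 min at room temperature, then NADPH regeneration 1 h at room temperature. Luciferin detection reagent added, luminescence read after 20 min; furafylline positive control.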

[12] = molecular target: Voltage-gated inwardly rectifying potassium channel KCNH2 (Homo sapiens) (UniProt Q12809); experiment: Human Ether-a-go-go-Related Gene (hERG) channel small molecule antagonists: fluorescence cell-based qHTS assay (AID 1671200)
In short: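 Thallium served as the potassium surrogate; its influx into dye-loaded U2OS cells carrying the channel was measured by fluorescence over 2 min.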

[13] = molecular target: Cytochrome P450 3A4 (Homo sapiens) (UniProt P08684); experiment: Cytochrome P450 Family 3 Subfamily A Member 4 (CYP3A4) small molecule antagonists: luciferase reporter qHTS assay (AID 1671201); also: nearly all actives have a fitted effect of over 50% in size; also: potency is read from the fitted curve at half-maximal effect
In short: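 Relative luminescence units after 20 min with luciferin detection reagent served as read-out. Beforehand, CYP3A4 turned over a proluciferin substrate for 1 h at room temperature with NADPH regeneration, following 10 min compound preincubation.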

[14] = molecular target: Nuclear receptor subfamily 1 group I member 2 (Homo sapiens) (UniProt O75469); experiment: Human pregnane X receptor (PXR) small molecule agonists, qHTS assay (AID 1346982); also: nearly all actives have a fitted effect of over 35% in size; also: potency is read from the fitted curve at half-maximal effect
In short: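 PXR-Luc HepG2 reporter cells (CYP3A4-driven luciferase) in 5% charcoal-stripped FBS medium, plated 5 h before compound addition, then treated 24 h at 37C. Luciferase read by ONE-Glo luminescence after 30 min at room temperature.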

[15] = molecular target: Cytochrome P450 2D6 (Homo sapiens) (UniProt P10635); experiment: Cytochrome P450 Family 2 Subfamily D Member 6 (CYP2D6) small molecule antagonists: luciferase reporter qHTS assay (AID 1671196); also: nearly all actives have a fitted effect of over 50% in size; also: potency is read from the fitted curve at half-maximal effect
In short: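 Cell-free P450-Glo system: CYP2D6 with proluciferin substrate was pre-incubated with compound for 10 min, then reacted with NADPH regeneration for 1 h at room temperature. Luciferin product was detected after 20 min, and data were reported as relative luminescence units.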

[16] = Caspase-3/7 induction in HepG2 cells by small molecules, qHTS assay (AID 1346978); also: nearly all actives have a fitted effect of over 15% in size
In short: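 Wild-type HepG2 cells (2,000/well) were settled 5 h at 37 C, 5% CO2, then exposed to compounds in DMSO for 17 h. Caspase-3/7 activity was read by luminescence 30 min after adding Caspase-Glo 3/7 reagent at room temperature.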

Measured: Potency

Sequence of Cytochrome P450 1A2 (Homo sapiens) (P05177 whole entry, looked up): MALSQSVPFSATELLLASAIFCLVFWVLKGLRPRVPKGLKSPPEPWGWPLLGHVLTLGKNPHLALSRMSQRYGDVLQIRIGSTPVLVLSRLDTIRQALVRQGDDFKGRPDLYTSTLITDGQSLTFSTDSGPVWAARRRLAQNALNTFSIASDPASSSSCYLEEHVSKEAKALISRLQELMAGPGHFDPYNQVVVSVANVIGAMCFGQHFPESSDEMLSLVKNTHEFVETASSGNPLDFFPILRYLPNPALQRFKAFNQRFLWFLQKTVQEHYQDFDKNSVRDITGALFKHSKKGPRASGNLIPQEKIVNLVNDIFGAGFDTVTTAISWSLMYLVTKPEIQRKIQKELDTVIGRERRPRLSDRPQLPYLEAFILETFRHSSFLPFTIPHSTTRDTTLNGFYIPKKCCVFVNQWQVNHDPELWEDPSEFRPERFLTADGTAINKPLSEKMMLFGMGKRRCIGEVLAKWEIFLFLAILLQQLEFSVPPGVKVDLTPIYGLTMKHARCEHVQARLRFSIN
Sequence of Nuclear receptor subfamily 1 group I member 2 (Homo sapiens) (O75469 whole entry, looked up): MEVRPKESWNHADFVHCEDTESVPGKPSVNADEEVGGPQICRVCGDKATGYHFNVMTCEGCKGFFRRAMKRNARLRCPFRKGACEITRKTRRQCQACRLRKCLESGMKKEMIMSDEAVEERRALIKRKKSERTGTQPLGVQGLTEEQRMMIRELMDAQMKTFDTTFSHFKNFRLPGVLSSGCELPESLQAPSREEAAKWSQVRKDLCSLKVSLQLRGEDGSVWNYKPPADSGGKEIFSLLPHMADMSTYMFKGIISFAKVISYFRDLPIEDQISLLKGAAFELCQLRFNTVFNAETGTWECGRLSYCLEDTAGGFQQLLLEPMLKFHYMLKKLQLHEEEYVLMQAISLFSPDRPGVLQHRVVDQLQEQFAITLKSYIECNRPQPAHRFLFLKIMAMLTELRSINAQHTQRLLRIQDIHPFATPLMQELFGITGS
Sequence of Cytochrome P450 3A4 (Homo sapiens) (P08684 whole entry, looked up): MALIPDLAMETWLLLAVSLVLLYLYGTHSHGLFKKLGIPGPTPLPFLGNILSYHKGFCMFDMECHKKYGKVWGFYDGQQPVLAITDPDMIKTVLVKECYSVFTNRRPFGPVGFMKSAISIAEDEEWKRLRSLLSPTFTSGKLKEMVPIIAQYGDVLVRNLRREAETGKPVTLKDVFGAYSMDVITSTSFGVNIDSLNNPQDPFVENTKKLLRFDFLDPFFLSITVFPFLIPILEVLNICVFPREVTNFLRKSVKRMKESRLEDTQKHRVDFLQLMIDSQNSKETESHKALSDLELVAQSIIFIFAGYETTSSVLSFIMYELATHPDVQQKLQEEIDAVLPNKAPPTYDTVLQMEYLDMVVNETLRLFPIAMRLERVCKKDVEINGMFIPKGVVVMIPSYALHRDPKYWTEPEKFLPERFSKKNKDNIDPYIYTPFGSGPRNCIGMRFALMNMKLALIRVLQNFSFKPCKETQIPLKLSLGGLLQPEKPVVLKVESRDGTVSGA
Sequence of Voltage-gated inwardly rectifying potassium channel KCNH2 (Homo sapiens) (Q12809 whole entry, looked up): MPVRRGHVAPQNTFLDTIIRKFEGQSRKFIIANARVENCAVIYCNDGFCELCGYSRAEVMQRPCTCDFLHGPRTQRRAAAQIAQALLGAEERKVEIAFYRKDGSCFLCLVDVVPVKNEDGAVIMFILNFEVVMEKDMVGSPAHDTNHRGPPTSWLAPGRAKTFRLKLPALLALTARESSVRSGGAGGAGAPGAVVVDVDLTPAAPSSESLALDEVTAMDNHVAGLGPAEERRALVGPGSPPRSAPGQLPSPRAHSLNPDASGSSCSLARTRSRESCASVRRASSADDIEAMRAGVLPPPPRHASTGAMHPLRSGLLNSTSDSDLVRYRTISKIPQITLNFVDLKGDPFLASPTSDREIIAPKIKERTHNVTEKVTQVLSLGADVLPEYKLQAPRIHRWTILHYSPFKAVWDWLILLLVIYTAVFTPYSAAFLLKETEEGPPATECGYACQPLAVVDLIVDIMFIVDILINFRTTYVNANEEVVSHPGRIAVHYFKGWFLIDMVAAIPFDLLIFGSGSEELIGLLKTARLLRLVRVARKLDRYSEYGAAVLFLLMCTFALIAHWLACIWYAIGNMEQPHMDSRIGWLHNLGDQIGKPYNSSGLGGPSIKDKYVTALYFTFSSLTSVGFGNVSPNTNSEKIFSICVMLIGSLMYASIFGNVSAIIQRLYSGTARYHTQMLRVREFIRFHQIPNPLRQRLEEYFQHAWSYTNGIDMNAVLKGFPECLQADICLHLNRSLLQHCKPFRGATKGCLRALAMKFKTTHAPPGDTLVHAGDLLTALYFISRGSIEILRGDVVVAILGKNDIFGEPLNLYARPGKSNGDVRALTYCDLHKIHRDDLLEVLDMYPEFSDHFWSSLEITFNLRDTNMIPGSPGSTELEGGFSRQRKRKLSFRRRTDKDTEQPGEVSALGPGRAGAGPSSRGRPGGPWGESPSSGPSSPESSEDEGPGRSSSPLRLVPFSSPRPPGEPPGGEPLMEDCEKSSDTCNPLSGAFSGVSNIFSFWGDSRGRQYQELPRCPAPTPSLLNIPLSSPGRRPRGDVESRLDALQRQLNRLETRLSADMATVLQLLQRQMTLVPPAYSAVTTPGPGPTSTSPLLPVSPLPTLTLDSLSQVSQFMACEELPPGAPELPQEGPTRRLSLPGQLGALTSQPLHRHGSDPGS
Sequence of Cytochrome P450 2C9 (Homo sapiens) (P11712 whole entry, looked up): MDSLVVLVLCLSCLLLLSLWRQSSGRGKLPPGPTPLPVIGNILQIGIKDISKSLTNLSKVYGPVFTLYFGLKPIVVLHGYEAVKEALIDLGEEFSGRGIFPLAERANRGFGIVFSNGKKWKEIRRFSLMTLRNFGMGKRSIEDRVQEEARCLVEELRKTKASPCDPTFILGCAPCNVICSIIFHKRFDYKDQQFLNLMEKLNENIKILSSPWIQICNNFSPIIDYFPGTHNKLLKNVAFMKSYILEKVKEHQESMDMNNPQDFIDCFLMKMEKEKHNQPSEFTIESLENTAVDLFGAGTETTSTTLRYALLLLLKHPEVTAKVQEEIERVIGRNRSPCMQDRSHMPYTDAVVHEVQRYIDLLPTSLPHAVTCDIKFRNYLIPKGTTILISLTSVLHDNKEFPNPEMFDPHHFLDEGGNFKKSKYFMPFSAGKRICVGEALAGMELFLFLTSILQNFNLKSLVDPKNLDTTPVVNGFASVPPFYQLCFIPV
Sequence of Cytochrome P450 2D6 (Homo sapiens) (P10635 whole entry, looked up): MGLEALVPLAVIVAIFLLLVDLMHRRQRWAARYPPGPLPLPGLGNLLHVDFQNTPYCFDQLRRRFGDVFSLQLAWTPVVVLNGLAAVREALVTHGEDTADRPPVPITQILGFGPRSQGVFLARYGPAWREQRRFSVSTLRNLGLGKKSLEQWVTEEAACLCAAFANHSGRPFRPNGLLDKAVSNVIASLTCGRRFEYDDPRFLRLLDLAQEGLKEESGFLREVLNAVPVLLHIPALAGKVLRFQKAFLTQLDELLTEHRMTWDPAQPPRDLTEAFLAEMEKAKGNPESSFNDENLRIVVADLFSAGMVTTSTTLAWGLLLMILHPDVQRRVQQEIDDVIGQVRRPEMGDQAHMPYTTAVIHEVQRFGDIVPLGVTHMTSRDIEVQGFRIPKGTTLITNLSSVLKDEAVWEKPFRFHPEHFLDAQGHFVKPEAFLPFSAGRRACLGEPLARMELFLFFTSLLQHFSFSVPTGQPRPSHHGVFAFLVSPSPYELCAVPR
Sequence of Acetylcholinesterase (Homo sapiens) (P22303 whole entry, looked up): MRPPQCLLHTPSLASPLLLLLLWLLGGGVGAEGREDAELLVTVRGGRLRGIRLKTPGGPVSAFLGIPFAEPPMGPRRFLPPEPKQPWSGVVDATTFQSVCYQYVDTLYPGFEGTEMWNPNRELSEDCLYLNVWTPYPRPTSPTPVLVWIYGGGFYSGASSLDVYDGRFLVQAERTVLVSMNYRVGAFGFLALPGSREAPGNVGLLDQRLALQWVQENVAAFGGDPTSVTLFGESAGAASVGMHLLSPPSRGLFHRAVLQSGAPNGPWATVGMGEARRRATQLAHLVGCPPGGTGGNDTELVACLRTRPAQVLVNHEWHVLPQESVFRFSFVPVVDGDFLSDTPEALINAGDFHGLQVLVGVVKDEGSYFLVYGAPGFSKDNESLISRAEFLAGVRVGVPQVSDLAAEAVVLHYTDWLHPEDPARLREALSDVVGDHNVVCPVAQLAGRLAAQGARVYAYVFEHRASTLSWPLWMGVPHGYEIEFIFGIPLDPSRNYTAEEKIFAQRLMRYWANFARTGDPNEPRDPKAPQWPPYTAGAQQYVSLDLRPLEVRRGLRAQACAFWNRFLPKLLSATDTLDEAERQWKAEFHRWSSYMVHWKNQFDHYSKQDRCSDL
Sequence of Cytochrome P450 2C19 (Homo sapiens) (P33261 whole entry, looked up): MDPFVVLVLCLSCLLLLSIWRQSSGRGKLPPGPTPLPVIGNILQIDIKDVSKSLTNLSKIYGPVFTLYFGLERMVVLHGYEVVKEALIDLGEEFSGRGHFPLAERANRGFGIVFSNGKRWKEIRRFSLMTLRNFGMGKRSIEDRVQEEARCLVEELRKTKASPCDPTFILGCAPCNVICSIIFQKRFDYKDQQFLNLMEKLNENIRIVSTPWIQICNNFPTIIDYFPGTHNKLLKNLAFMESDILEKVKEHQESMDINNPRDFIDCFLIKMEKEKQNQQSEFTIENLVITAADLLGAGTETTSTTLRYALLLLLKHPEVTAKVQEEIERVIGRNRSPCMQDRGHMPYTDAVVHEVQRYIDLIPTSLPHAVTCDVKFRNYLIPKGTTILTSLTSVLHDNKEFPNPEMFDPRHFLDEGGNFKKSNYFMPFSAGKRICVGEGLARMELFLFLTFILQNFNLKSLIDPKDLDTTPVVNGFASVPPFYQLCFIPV

C=CCc1ccc(OC(=O)Cc2ccccc2)c(OC)c1
active: [9] 22.4 µM | [10] 12.6 µM | [11] 35.6 µM | [13] 11.2 µM
not listed: [14] | [15] | [16]
inactive: all other assays above

CC(O)CN1CCN(CC(=O)[O-])CCN(CC(=O)[O-])CCN(CC(=O)[O-])CC1.[Gd+3] (centres undefined)
not listed: [9] | [10] | [11] | [16]
inactive: all other assays above

O=C(Cc1ccccc1)OCCc1ccccc1
active: [9] 2.52 µM | [10] 20 µM | [11] 10 µM
not listed: [1]
inactive: all other assays above

Nc1cc(Cl)cc(C(=O)O)c1Cl
39.6 µM (active) and inactive: [15]
not listed: [6] | [10] | [11] | [16]
inactive: all other assays above

CCOP(=S)(OCC)SCSc1cc(Cl)ccc1Cl
not listed: [14] | [16]
inactive: all other assays above

CC(C)c1ccc(NC(=O)N(C)C)cc1
active: [14] 30.6 µM | [9] 31.7 µM | [11] 15.9 µM
not listed: [10] | [16]
inactive: all other assays above

CCCCC(CC)CO[N+](=O)[O-] (centres undefined)
not listed: [1] | [11]
inactive: all other assays above

O=C=NC1CCCCC1
active: [14] 9.71 µM
not listed: [16]
inactive: all other assays above
